The list is not random: actives were taken first. Their share in the collection is about 3.5%.
BoNT A protease – BoNT A light chain protease inhibition; multiplex microsphere protease substrate cleavage, flow cytometry; inhibition, % at 10 µM; 360,000 tested, 0.17% active; AID 588499
Autofluor counter – counter-screen for toxin protease inhibitors: compound fluorescence | compound autofluorescence counterscreen, microsphere flow cytometry; stronger effect = higher value | fluorescence intensity (no concentration beside the values) | 360,000 tested, 3.1% active | AID 624483; in the data active = fluorescence intensity above about 16000; inconclusive = no clear call, values can overlap the other calls
BoNT-F LC inh – BoNT F light chain protease inhibition; Multiplex microsphere protease cleavage assay, flow cytometry; inhibition, % at 10 µM; 360,000 tested, 0.22% active; AID 588497; in the data active = inhibition above about 35%, passing the limit was not always enough; inconclusive = no clear call, values can overlap the other calls
Anthrax LF inh2 – inhibitors of Bacillus anthracis lethal factor protease; P15917; multiplex microsphere protease cleavage assay, LF; inhibition, % at 10 µM; 360,000 tested, 0.12% active
A number is an active result; i = inactive; ? = inconclusive. Rule as the data show it, unless noted: active = inhibition above about 30%; inconclusive = no clear call, values can overlap the other calls; inactive = below that.

SMILES	BoNT A protease	Autofluor counter	BoNT-F LC inh	Anthrax LF inh2
CC(=O)N1c2ccc(S(=O)(=O)N3CCCC(C(=O)Nc4ccc(F)cc4)C3)cc2CC1C (centres undefined)	i	i	i	i
Nc1nc(SCC(=O)NCc2ccc3c(c2)OCO3)n[nH]1	i	i	i	i
O=C(NCCOCC(F)(F)C(F)F)c1cc(F)c(F)cc1Cl	i	20634	i	i
Cn1c(/C(C#N)=C(\O)c2ccc(S(=O)(=O)N3CCCCC3)cc2)nc2ccccc21	i	23146	i	i
COC(=O)c1cc(F)c(-n2cncn2)c(F)c1	?	16245	i	i
CC1CCCN(C(=O)CN2C(=O)CSc3ccc(S(=O)(=O)N4CCOCC4)cc32)C1 (centres undefined)	i	i	i	i
CC(=O)N1CC(C)Sc2ccc(S(=O)(=O)NC(C)c3ccccc3)cc21 (centres undefined)	i	i	i	i
Cc1ccnc(-n2c(-c3ccccc3)nc3ccccc3c2=O)c1	i	19731	i	i
O=C1Nc2ccccc2/C1=C\c1cccn1-c1ccc(OC(F)(F)F)cc1	i	24253	i	i
O=C(CCNC(=O)c1ccc(Br)cc1)NCc1ccccn1	i	i	i	i
Cc1ccccc1N(CC(=O)NCC1CCCO1)C(=O)C1(C)CC(=O)N=C2C=CC=CN21 (centres undefined)	i	23341	i	i
CCN1C(=O)c2ccccc2Sc2ccc(C(=O)NCCCN(CC(C)C)CC(C)C)cc21	i	i	i	i
Cc1sc(NC(=O)c2ccco2)c(CN2CCN(c3ccc(F)cc3)CC2)c1C	i	i	i	i
O=[N+]([O-])c1ccc(N2CCN(c3ccc(Cl)nn3)CC2)c(Cl)c1	i	20451	i	i
COc1ccc(/C(O)=C(\C#N)c2nc3ccccc3n2C)cc1OC	?	21521	i	i
O=S(=O)(c1cccc2nsnc12)N1CCOCC1	i	i	i	i
CC(C)(O)C#Cc1cccc(-c2nc(C(=O)NCCCN3CCOCC3)cc3c2[C@H](CCO)N(S(=O)C(C)(C)C)C3)c1 (some centres undefined)	i	i	i	i
Cc1ccc(N(C(=O)Cn2nnc(-c3cccs3)n2)C(C(=O)NC2CCCC2)c2ccncc2)cc1 (centres undefined)	i	22784	i	i
O=C(O)C1CCN(S(=O)(=O)c2ccc(N3CCCC3C(=O)O)c([N+](=O)[O-])c2)CC1 (centres undefined)	i	i	i	i
Cc1ccc(S(=O)(=O)NC(=O)CSc2nc3ccccc3s2)cc1	i	16909	i	i
O=C1N/C(=C/c2cccn2-c2ccc(F)cc2)C(=O)N1Cc1ccccc1	?	23854	i	i
Cc1ccccc1NC(=O)Cn1nnc(-c2ccc(N3CCOCC3)cc2)n1	?	22327	i	i
COCCNC(=O)Nc1ccc2nc(-c3cccs3)c(-c3cccs3)nc2c1	132.5	i	41.6	57.4
COc1cccc(S(=O)(=O)NCc2ccc(C(=O)NCc3ccco3)cc2)c1	i	25859	i	i
COc1ccc(Br)cc1CN(C)CC(=O)Nc1c(Cl)cccc1Cl	i	i	i	i
SMILES	BoNT A protease	Autofluor counter	BoNT-F LC inh	Anthrax LF inh2
CCn1cnc2cc(NCc3cccc(OC)c3O)ccc21	i	i	i	i
CCc1cc2c(SCC(=O)O)ncnc2s1	?	18901	i	i
CCn1c(SCC(=O)NCc2cccs2)nnc1-c1cccs1	i	23563	i	i
CCNc1nc(NC(C)C)nc(OCCNS(=O)(=O)c2cc(C)ccc2C)n1	i	i	i	i
Cc1ccc(-n2c(O)c(C=Nc3ccc4c(c3)OCO4)c3ccccc3c2=O)cc1C	i	22790	i	i
CCOC(=O)c1c(NC(C)=O)sc2c1CCN(Cc1ccccc1)C2	i	i	i	i
O=C(NNC(=O)c1csc(N2CCOCC2)n1)c1cccnc1	i	i	i	i
O=C1CCCC2=C1C1(CCCC1)N=C(Nc1nc3ccccc3s1)N2	i	i	i	i
O=C(CCNS(=O)(=O)c1ccc(F)cc1)N1CCN(c2ncccn2)CC1	i	i	i	i
O=C(NNc1ccccc1[N+](=O)[O-])Nc1ccccc1	?	20435	i	i
O=C(CBr)Nc1c2c(nn1-c1ccccc1)CSC2	i	i	i	i
O=C(Nc1ccc(S(=O)(=O)N2CCOCC2)cc1)c1ccco1	i	i	i	i
COC(=O)C1CCN(S(=O)(=O)c2ccc(OC)cc2)CC1	i	24359	i	i
Cc1cccc(NC(=O)COc2ccccc2)c1	i	26330	i	i
CCCCOC(=O)C1=C(C)Nc2ncnn2C1c1cc(OC)ccc1OC (centres undefined)	i	19006	i	i
CCOc1nc(-c2ccccc2Cl)ccc1C#N	i	20479	i	i
COc1ccc(F)cc1S(=O)(=O)NC1CCCC1	i	20620	i	i
CC1(C)NC(=O)N(CCCCOc2ccc(Cl)cc2)C1=O	i	23237	i	i
NC(CSC(c1ccccc1)(c1ccccc1)c1ccc2c(c1)OCO2)C(=O)O (centres undefined)	i	i	i	i
COc1cccc(Nc2nc(C(N)Cc3ccccc3)cs2)n1 (centres undefined)	i	i	i	i
CCOC(=O)C1(Cc2ccc(Cl)cc2)CCN(C(=O)c2cscn2)CC1	i	i	i	i
CCOC(=O)CSC1=C(C#N)C(c2ccccc2Cl)C(C(=O)OC)C(=O)N1 (centres undefined)	i	20786	i	i
O=C(Nc1nc2c(s1)CCCC2=O)c1cnccn1	i	23908	i	i
Cc1ccc(OC(=O)c2ccc(N3CCOCC3)c([N+](=O)[O-])c2)cc1	i	19491	i	i
Cc1nc2sccn2c(=O)c1S(=O)(=O)Nc1cccc(Cl)c1C	i	i	i	i
SMILES	BoNT A protease	Autofluor counter	BoNT-F LC inh	Anthrax LF inh2
Cc1ccccc1-n1ncc2c1CC(C)(C)CC2NC(=O)CCN1CCCCC1=O (centres undefined)	i	i	i	i
Brc1ccccc1OCCCn1cnc2ccccc21	i	19986	i	i
COc1ccc(-c2ccccc2C2=CC(=O)CC(C)(C)C2=O)cc1	i	i	i	i
CN(c1ccccc1)S(=O)(=O)c1cccc(Cl)c1Cl	i	i	i	i
O=c1c2cc(N3CCOCC3)ccc2[nH]c(=S)n1CC1CCCO1 (centres undefined)	i	22212	i	i
COc1ccc(NS(=O)(=O)Cc2ccccc2Cl)cn1	?	23973	i	i
COCCc1ccc(OC2(C)CCN(Cc3cccn3-c3nccs3)C2)cc1 (centres undefined)	i	i	i	i
N#Cc1ccccc1OCC(=O)NNC(=O)CCNC(=O)c1ccccc1	i	i	i	i
Cc1ccsc1-c1ccnc(-n2cccc2)n1	i	16296	i	i
COc1ccccc1N1CCN(C(=O)CCCn2c(=O)[nH]c3ccsc3c2=O)CC1	i	i	i	i
CCCC(=O)n1nc(-c2cccnc2)nc1N	?	23837	i	i
CC(C)N1C2OC(C3OC4C(O3)N(C(C)C)S(=O)(=O)N4C(C)C)OC2N(C(C)C)S1(=O)=O (centres undefined)	i	23341	i	i
CCc1ccccc1OCC(=O)Nc1cc(S(=O)(=O)N(CC)CC)ccc1N1CCOCC1	i	i	i	i
COC(=O)c1cc(NC(=O)Nc2cc(OC)ccc2OC)cc(C(=O)OC)c1	i	23932	i	i
COc1ccc2cc(C3(C)NC(=O)N(CC(=O)N4CCCCC4)C3=O)ccc2c1 (centres undefined)	i	i	i	i
O=C(NCc1ccc(Cl)cc1)c1cc(-c2cccs2)on1	i	16902	i	i

Compound activity (PubChem)
